Experimental data as given in PubChem BioAssay (NCI).
The panel holds about 83,000 compounds, 20% with a hit somewhere; the sample as a whole holds those more often.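 48-hour exposure, single concentration, 96-well plates; percent growth endpoint where 0 means no net growth. Active: below 10.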 A number with no mark means an inactive call. Active and inactive are the calls of the source.

How the values were obtained:
Test in all cases: NCI-60 one-dose screen, 48 h (100 = growth as untreated, 0 = no growth, -100 = all killed)
Details in all cases: 10 µM
NCI-H23 lung = test system: NCI-H23 lung
NCI-H226 lung = test system: NCI-H226 lung
NCI-H322M lung = test system: NCI-H322M lung
HOP-62 NSCLC = test system: HOP-62 NSCLC
NCI-H522 lung = test system: NCI-H522 lung
A549/ATCC NSCLC = test system: A549/ATCC NSCLC
786-0 renal = test system: 786-0 renal
COLO 205 colon = test system: COLO 205 colon
NCI-H460 lung = test system: NCI-H460 lung
HOP-92 NSCLC = test system: HOP-92 NSCLC

Row | SMILES | growth (NCI-H23 lung) | growth (NCI-H226 lung) | growth (NCI-H322M lung) | growth (HOP-62 NSCLC) | growth (NCI-H522 lung) | growth (A549/ATCC NSCLC) | growth (786-0 renal) | growth (COLO 205 colon) | growth (NCI-H460 lung) | growth (HOP-92 NSCLC)
1 | Cc1c(C(=O)O)c(=O)n(-c2ccccc2)n1C | 92% | 103% | 122% | 96.7% | 104% | 108% | 113% | 110% | – | –
2 | O=C(O)/C=C/C(=O)NCc1ccccc1 | 107% | 98.4% | 93.5% | 101% | – | – | 98.9% | 106% | 104% | –
3 | COCCOCCCl | 102% | 101% | 112% | – | 101% | 106% | 105% | 107% | 104% | 95%
4 | CC1(C)OC(=O)C(c2ccsc2)C(=O)O1 | 95% | 105% | 102% | – | 82.6% | 84.7% | 108% | – | 113% | 104%
5 | C=CCCCCCCCCCOC(C)=O | 100% | 96.7% | 102% | – | 102% | – | 108% | 110% | 109% | 90.2%
6 | CCOC(=O)CNN | 102% | 90.7% | 98% | – | 96.7% | 101% | 106% | 110% | 99.6% | 99.4%
7 | N/N=C(/Cc1ccccc1)NNC(N)=S | 99% | 108% | 82.7% | – | 72.4% | 74.4% | 111% | – | 103% | 119%
8 | CC(=O)Cc1ccc(-c2ccccc2)cc1 | 95.6% | 91.5% | 85.9% | – | 111% | 94.8% | 105% | 115% | 103% | 96.3%
9 | CC(C)=NNC(N)=S | 77.7% | 83.7% | 104% | – | 88% | 92.6% | 104% | 83.5% | 83.4% | 85.8%
10 | OC1OC(COC(c2ccccc2)(c2ccccc2)c2ccccc2)C(O)C(O)C1O (stereo unspecified) | 98.1% | 90.1% | 92.1% | 107% | – | – | 102% | 117% | 101% | –
11 | O=C1OC(=O)C2C1C1(Cl)C(Cl)=C(Cl)C2(Cl)C2C(=O)OC(=O)C21 (stereo unspecified) | 101% | 97.5% | 107% | 104% | – | – | 102% | 93.9% | 107% | –
12 | CCOC(=O)C(O)C(O)C(=O)OCC (stereo unspecified) | 100% | 106% | 102% | – | 101% | 104% | 105% | 106% | 103% | 94.1%
13 | Sc1ccc(Nc2c3ccccc3nc3ccccc23)cc1 | 73% | 91.2% | 74.6% | 92.4% | 40.9% | 61% | 95.5% | 38.9% | – | 76.9%
14 | CCOC(=O)CCCC(=O)OCC | 97.9% | 104% | 99.2% | – | 105% | 101% | 102% | 101% | 105% | 101%
15 | CC1(C(N)=O)CCC(C(=O)O)C1(C)C (stereo unspecified) | 103% | 95.5% | 95.2% | – | 106% | 98% | 98% | 108% | 103% | 94.3%
16 | O=C(NCO)c1ccccc1 | 109% | 101% | 91.6% | 97.8% | – | – | 108% | 106% | 105% | –
17 | COc1cccc(O)c1O | 56.3% | 101% | 98.6% | – | 79% | 101% | 88.1% | 108% | 103% | 93.7%
18 | Nc1ccccc1SC(CC(=O)c1ccccc1)c1c(Cl)cccc1Cl (stereo unspecified) | 76.1% | 96.6% | 91.8% | 73.4% | – | – | 96.8% | 91.8% | 84.8% | –

Row | SMILES | growth (NCI-H23 lung) | growth (NCI-H226 lung) | growth (NCI-H322M lung) | growth (HOP-62 NSCLC) | growth (NCI-H522 lung) | growth (A549/ATCC NSCLC) | growth (786-0 renal) | growth (COLO 205 colon) | growth (NCI-H460 lung) | growth (HOP-92 NSCLC)
19 | CC1OC(Oc2c(-c3ccc(O)c(O)c3)oc3cc(O)cc(O)c3c2=O)C(O)C(O)C1O (stereo unspecified) | 102% | 96.1% | 106% | – | 102% | 102% | 108% | 104% | 105% | 88.6%
20 | COc1ccccc1N=Nc1c(O)ccc2cc(S(=O)(=O)O)ccc12 | 86.8% | 98.2% | 99.1% | 82.7% | 85.7% | – | 107% | 104% | – | 84.7%
21 | C/C=C/CC(C)C(O)C1C(=O)NC(CC)C(=O)N(C)CC(=O)N(C)C(CC(C)C)C(=O)NC(C(C)C)C(=O)N(C)C(CC(C)C)C(=O)NC(C)C(=O)NC(C)C(=O)N(C)C(CC(C)C)C(=O)N(C)C(CC(C)C)C(=O)N(C)C(C(C)C)C(=O)N1C (stereo unspecified) | 20.1% | 5.76% (active) | 33.8% | 35.6% | 9.55% (active) | 17.2% | 41.9% | -72.8% (active) | – | –
22 | CC(C)CCOC(=O)c1ccccc1 | 106% | 102% | 95.6% | – | 104% | 102% | 99.8% | 105% | 106% | 101%
23 | Cc1cccc(CO)c1 | 94.5% | 99% | 102% | – | 105% | 102% | 104% | 105% | 105% | 102%
24 | COc1cc(/C=C(\C#N)C(=O)c2ccccc2)ccc1OCc1ccccc1 | 91.5% | 92.3% | 91.6% | – | 97.6% | – | 101% | – | 101% | 95.7%
25 | C/C(=C\c1ccc([N+](=O)[O-])cc1)C(=O)O | 102% | 98.3% | 111% | – | 87.1% | – | 96.7% | – | 102% | 95.1%
26 | CCO/C=C1\SC(=S)N(c2cccc(C)c2)C1=O | 108% | 93.4% | 92% | 88.9% | – | – | 106% | 108% | 102% | –
27 | COc1cc(C2c3cc4c(cc3C3OC(=O)C2C3CO)OCO4)cc(OC)c1OC (stereo unspecified) | 14.7% | – | 36.9% | 28.5% | -30.5% (active) | 14.9% | 14.4% | -92.4% (active) | 0.82% (active) | 45.7%
28 | COCCOC(=O)c1ccc(C(C)C)cc1 | 102% | – | 98.2% | 80.3% | 79.7% | 79.5% | 93.8% | 104% | 108% | 81.8%
29 | O=C(O)COCC(=O)O | 105% | – | 97.6% | 103% | 94.3% | 91.6% | 110% | 108% | 107% | 72.4%
30 | CC(=O)/C(Cc1ccccc1)=N/O | 97.3% | – | 105% | 98.4% | 74.3% | 95.4% | 102% | 97.9% | 105% | 68%
31 | O=[N+]([O-])c1ccccc1N=Nc1ccc(O)cc1O | 103% | – | 107% | 106% | – | 106% | 108% | 102% | 115% | 112%
32 | COc1cc2c3cc1Oc1c(OC)c(OC)cc4c1C(Cc1ccc(O)c(c1)Oc1ccc(cc1)CC3N(C)CC2)N(C)CC4 (stereo unspecified) | 10.8% | – | 44.6% | 4.33% (active) | -34.4% (active) | -33% (active) | 32.3% | -97.3% (active) | 2.92% (active) | -17.1% (active)
33 | CC1CC(O)C2C3(C)CCCC2(COC3=O)C12CCC1(CCOC1=O)O2 (stereo unspecified) | 109% | – | 117% | 111% | 107% | 110% | 99.1% | 118% | 95.4% | 81.8%
34 | O=S(=O)(O)c1ccc(Cl)c(Cl)c1 | 101% | – | 127% | 102% | – | 95.5% | 98.5% | 117% | 110% | 94.3%
35 | Cc1ccc(S(=O)(=O)O)c(C)c1 | 105% | – | 96.7% | 94.5% | 90.2% | 104% | 103% | 104% | 103% | 92.4%
